The record followed here is paper PMC7819943, “Rice protein-binding microarrays: a tool to detect cis-acting elements near promoter regions in rice”.

Whole data set: some 68,000 sequences, median “fluorescence intensity (a.u.)” near 9,100, cut for the highest 2% near 16,000. This is one part of a sample in which the highest values are shown more often than they occur.

Chain of OsWRKY34 (Q0JBA9 entry or part of it): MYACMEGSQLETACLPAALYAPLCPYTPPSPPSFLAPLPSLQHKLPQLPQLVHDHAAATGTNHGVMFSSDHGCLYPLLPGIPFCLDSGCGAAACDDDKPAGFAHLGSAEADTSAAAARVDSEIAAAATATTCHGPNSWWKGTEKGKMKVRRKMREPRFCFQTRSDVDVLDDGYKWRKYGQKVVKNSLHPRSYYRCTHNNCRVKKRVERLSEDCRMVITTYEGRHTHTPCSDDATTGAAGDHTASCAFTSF

The target of this assay is OsWRKY34 (Oryza sativa, UniProt Q0JBA9 1-250). The assay is described as follows: protein-binding microarray (RPBM); PBS, 2% BSA, 51.3 ng/ul salmon testes DNA, 50 uM zinc acetate, 200 nM TF, 25 C, 1 h; high values mean tight binding. The conditions noted are these: protein: recombinant; tags: N-terminal polyhistidine and DsRed monomer fusion (pET32a); label: CyDye5-dUTP incorporated in the synthesized complementary strand; 3' TTTTT single-stranded linker to array surface; dsDNA, one strand shown. A digest of the protocol:
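The binding signal for each feature is its fluorescence intensity in arbitrary units. An Axon 4000B scanner was used to read a custom Agilent array that had been made double-stranded with Cy5-dUTP primer extension, blocked with 2% BSA, incubated at 25 °C for 1 h with 200 nM protein in PBS, 2% BSA, salmon testes DNA and 50 µM zinc acetate, and washed. The protein was an N-terminal polyhistidine–DsRed transcription factor fusion from E. coli BL21-CodonPlus, purified on Ni–NTA.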
On to “TTTTCAGTAGATAACATCGTTGACTTTTCAACGAATATTTCGGAGTCACCTAGTGCAG”, for which the binding signal was 14400 fluorescence intensity (a.u.). With “CGACGAGCGAGAGGTAGGTGAGAGAGAGACGGGCGGCGAACGGAGTCACCTAGTGCAG” the figure was 65100 fluorescence intensity (a.u.); with “GTGGAGGGGCGGCGTTGGGCAGAGGGGCGGCACGGGTGAACGGAGTCACCTAGTGCAG”, 12800 fluorescence intensity (a.u.); with “CCTCGCTCCTCCTCGTCGCAGATCGATCTCAAACCTTCAGCGGAGTCACCTAGTGCAG”, 8730 fluorescence intensity (a.u.).

With “TGCCATCTCCTTCGCCATTGGAGCTCACCACACACTCGCTCGGAGTCACCTAGTGCAG”, the binding signal is 9660 fluorescence intensity (a.u.). Consider “ACAATCCATTTTATTCCAACAGATATATACACGGGGACAACGGAGTCACCTAGTGCAG”, for which the binding signal was 8410 fluorescence intensity (a.u.). For “CGCTGCGCTGCCGGTCCATTTCTAGAAGCCCTCGCGCTCCCGGAGTCACCTAGTGCAG”, the binding signal is 9130 fluorescence intensity (a.u.). With “TATTTTAATGTATGACGCCGTTGACTTTTTAATCAATGTTCGGAGTCACCTAGTGCAG” the figure was 29100 fluorescence intensity (a.u.); with “TAGATGATGCTGTTAACTTTTTCTCACATGTTTGACCATTCGGAGTCACCTAGTGCAG”, 12700 fluorescence intensity (a.u.); with “ACGCCGTTGACTTTTTAAAATATGTTTGACCGTTTATCTTCGGAGTCACCTAGTGCAG”, 45700 fluorescence intensity (a.u.).

“CCGTTTCATATTTAAATTGTTTTGACTTTTTTATAGTTAACGGAGTCACCTAGTGCAG”: the binding signal is 8140 fluorescence intensity (a.u.). With “CGGAGATCTTCAGAAACGAGTTATTTTTCCTCGCAAAACGCGGAGTCACCTAGTGCAG” the figure was 8690 fluorescence intensity (a.u.); with “CGTTGACTTTTTATCAAATGTTTGACCGTTCGTCTTATTTCGGAGTCACCTAGTGCAG”, 28900 fluorescence intensity (a.u.); with “GCAAGATCTCCATGATGCGACAGCTCTACCGTTACAATTACGGAGTCACCTAGTGCAG”, 8100 fluorescence intensity (a.u.). With “TCCCGACACCGGCTGTCCACTTCGCTCTGCTCCACGCCGCCGGAGTCACCTAGTGCAG”, the binding signal is 8660 fluorescence intensity (a.u.). With “GATCCGCGGCGCGGGTGGGGTTGTGGGGCGGGCGGAGATGCGGAGTCACCTAGTGCAG” the figure was 19200 fluorescence intensity (a.u.). For the sequence “GAGACTAATTCCGACCTTGACCAAACCAAACCCTACCAAACGGAGTCACCTAGTGCAG”, the binding signal was 9200 fluorescence intensity (a.u.).

Consider “AGAATGTTATACGGCGCTCGATCTATTATTCCGCACTCTACGGAGTCACCTAGTGCAG”, for which the binding signal was 8130 fluorescence intensity (a.u.). With “GAGGCGGGTGGGCGAGCTCCGGCGGCGGCGGGGTGGCCTTCGGAGTCACCTAGTGCAG” the figure was 15800 fluorescence intensity (a.u.); with “CCCGCGTCTCGGCCCTCTCCGTCCTCGTTGCTTCCGACGCCGGAGTCACCTAGTGCAG”, 8780 fluorescence intensity (a.u.); with “TTTAAATAAAACGAATGGTCAAACGTTGATAAAAAGTCAACGGAGTCACCTAGTGCAG”, 13300 fluorescence intensity (a.u.). On to “TTTGACGCCGTTGACTTTTTTAAAAATGTTTGACCGTTCACGGAGTCACCTAGTGCAG”, for which the binding signal is 25100 fluorescence intensity (a.u.). “CTACCTCCATATTTTAATGTATGACGCCGTTGACTTTTTGCGGAGTCACCTAGTGCAG”: the binding signal was 37500 fluorescence intensity (a.u.). For “TCCGTATTTTAATGTATGACGCTGTTGACTTTCGACCTACCGGAGTCACCTAGTGCAG” the value was 13900 fluorescence intensity (a.u.); for “CGGTTTGGGCTCTTTTGGCTGTTCCATGGCGACGAGGCGCCGGAGTCACCTAGTGCAG”, 8320 fluorescence intensity (a.u.). Regarding “GTTCTCTAGCCGCTTGTGATACTCGCAATCCTAAACCACGCGGAGTCACCTAGTGCAG”, the binding signal was 8410 fluorescence intensity (a.u.).

For “AATTTTTTTCCTCTCCTGTTTTGTGCCCTTGATATTATGTCGGAGTCACCTAGTGCAG”, the binding signal was 13400 fluorescence intensity (a.u.).

“GCTTCCTTGTCCGATTTGGTGGTTGATTCGTGTTTTTGCTCGGAGTCACCTAGTGCAG”: the binding signal was 9300 fluorescence intensity (a.u.). Take “CGTTCTCTCTCTCCTAGAACCACAGTTCAACCACTGTTTCCGGAGTCACCTAGTGCAG”: the binding signal was 8580 fluorescence intensity (a.u.). With “TTCTTCATTATCTCTATTTGTGGTGCTATTGGTTTATTTTCGGAGTCACCTAGTGCAG” the figure was 8980 fluorescence intensity (a.u.); with “GTTAGGCATGCTGCTTGTTTATTTTTTTTCAAGTTGAGAACGGAGTCACCTAGTGCAG”, 8140 fluorescence intensity (a.u.). For the sequence “TTGACTTTTTAAAATATGTTTGACCGTTCGTCTTATTCAACGGAGTCACCTAGTGCAG”, the binding signal was 8040 fluorescence intensity (a.u.). With “GGGAGAGGTGGAGACCAGGAGGTGGGGTGGCGGAGGTCATCGGAGTCACCTAGTGCAG” the figure was 14300 fluorescence intensity (a.u.). As to “GGCGGCGGCGGCGGCGGCGGGGAGGAGGTGAAGGTGGAGGCGGAGTCACCTAGTGCAG”, the binding signal is 14100 fluorescence intensity (a.u.).

With “CTTATTTGTAGCTTCCTTTTTTTTTCCTTTTTCTTTTATTCGGAGTCACCTAGTGCAG”, the binding signal was 10400 fluorescence intensity (a.u.). With “CCTTAGTCAGCCTCTGCTTCTGCTCCGTGCTCGCCGGCGCCGGAGTCACCTAGTGCAG” the figure was 12600 fluorescence intensity (a.u.). With “TCTTCGGTTTACTTATGTCCTGGCTGGTTGGGAGGGGACACGGAGTCACCTAGTGCAG” the figure was 19100 fluorescence intensity (a.u.); with “CTCTAACAGTCTGCTATTATATCTGCTCTCATGCGTCATCCGGAGTCACCTAGTGCAG”, 11100 fluorescence intensity (a.u.); with “TCGTTCGTTGGTTTGTTTTTTTTTTCTTTTCTCGCGTACACGGAGTCACCTAGTGCAG”, 11600 fluorescence intensity (a.u.). Take “CGATTTTTATTTTTCGCCGGATGGGGTTGACTTTTTTTTACGGAGTCACCTAGTGCAG”: the binding signal was 20900 fluorescence intensity (a.u.). As to “ACTATTGACTTTTTTTCTATGTTAGACCATTCATTTTATTCGGAGTCACCTAGTGCAG”, the binding signal is 12300 fluorescence intensity (a.u.).

Consider “ATTTTTTTTAAAAGTAGTTCTTCTGTTTCATATTATAATACGGAGTCACCTAGTGCAG”, for which the binding signal was 9230 fluorescence intensity (a.u.).
